Laboratory results as given in the supplement of paper PMC3334620.
Whole data set: some 33,000 sequences, median “E-score (-0.5 to 0.5)” near -0.054, cut for the highest 2% near 0.35. The entries come from a sample that favours the highest values as a whole.

The sequences below were run against T1, Stb5 (UniProt P38699) (assay: PBM E-score (8-mer binding enrichment) (E-score (-0.5 to 0.5)); higher = stronger / more preferred TF binding). Conditions: protein concentration: 200 nM; construct: GST-full length.
T1 sequence: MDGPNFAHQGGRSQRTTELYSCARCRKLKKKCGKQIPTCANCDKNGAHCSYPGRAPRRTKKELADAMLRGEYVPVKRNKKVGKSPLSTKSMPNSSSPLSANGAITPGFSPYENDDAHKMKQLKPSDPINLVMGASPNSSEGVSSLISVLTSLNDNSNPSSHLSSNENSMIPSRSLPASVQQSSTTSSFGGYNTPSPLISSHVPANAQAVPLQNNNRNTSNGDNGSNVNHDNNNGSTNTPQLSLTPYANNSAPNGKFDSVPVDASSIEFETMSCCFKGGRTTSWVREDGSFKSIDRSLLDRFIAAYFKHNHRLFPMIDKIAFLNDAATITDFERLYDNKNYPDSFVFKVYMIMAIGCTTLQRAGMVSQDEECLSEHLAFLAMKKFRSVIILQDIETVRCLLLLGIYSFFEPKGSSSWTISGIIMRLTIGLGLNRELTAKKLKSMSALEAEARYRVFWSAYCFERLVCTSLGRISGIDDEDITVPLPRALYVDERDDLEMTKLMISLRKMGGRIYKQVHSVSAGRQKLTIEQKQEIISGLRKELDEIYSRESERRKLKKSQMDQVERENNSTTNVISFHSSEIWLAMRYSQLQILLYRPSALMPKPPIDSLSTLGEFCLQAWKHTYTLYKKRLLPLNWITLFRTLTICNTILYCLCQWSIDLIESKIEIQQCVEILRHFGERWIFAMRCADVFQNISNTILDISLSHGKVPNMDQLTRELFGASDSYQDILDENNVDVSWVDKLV
Protocol: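 Universal 'all 10-mer' protein binding microarrays (Agilent AMADID 015681) probed with GST-tagged S. cerevisiae TFs (full-length or DBD) made by in vitro transcription/translation (PURExpress), about 100-200 nM. Bound TF was detected with fluorescent anti-GST. Each ungapped 8-mer (which stands for itself and its reverse complement) is scored by the PBM enrichment score (E-score), a modified Wilcoxon-Mann-Whitney statistic from -0.5 to +0.5, computed with the Universal PBM Analysis Suite. Scale: above 0.35 generally sequence-specific binding.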

Sequence | PBM E-score
ACCCGATC | 0.19
ATTGCCGG | 0.408
CGGATTAA | 0.231
ATGAAAGC | -0.0893
AATGGTGA | -0.231
AGTCAAGC | -0.3
AAAGGCCC | 0.274
AGTGCCAC | -0.251
ACCGCGGC | 0.412
CCGCGGAC | 0.362
AGCTGGTC | -0.26
GTTGAGGA | -0.203
CGTGATAC | -0.0683
AGGTGCGC | 0.0592
GGACTTAC | 0.358
ACACCGCG | 0.444
CCCCCGAC | 0.349
ACCGCCAC | 0.316
ATGGCAAA | -0.0403
CAGGCCGA | 0.153
ATGGCTTA | -0.119
ACGCCGAC | 0.435
CCGCTCGA | 0.328
ATGCCCGG | 0.318
ACCGCCGC | 0.383

Sequence | PBM E-score
CGTCCGCC | 0.338
CCTATCAG | -0.131
ACCACCGC | 0.391
AAATACTG | -0.0876
GTAGGCAA | -0.246
ACTCCGGC | 0.307
AGACCCGG | 0.341
AAGGCTCT | -0.214
AGCCCCGG | 0.404
AATACTGA | -0.19
GGCCCGAC | 0.358
CCCATGCC | 0.0152
AGGCGGTC | 0.258
ATTGAAAT | -0.0501
AGCGGTAG | 0.204
ATAAACCC | 0.373
GAAAGGCA | 0.126
ATAGCACG | -0.0126
GTGCACCA | -0.17
CACTGTAG | -0.25
ACCACCGG | 0.406
CCCGAGAG | 0.0886
AATCCCCC | 0.127
AGGTAACA | -0.111
ATACATGG | -0.155

Sequence | PBM E-score
CCGGCGGC | 0.327
ACGGCAAG | -0.121
AACTCCCT | -0.0261
CGTCCCGC | 0.2
GCACCGAA | 0.358
AAAACGGC | 0.21
ATGAAAAC | 0.116
ATGGCAAC | -0.184
CGGGTCTA | 0.412
CCTCCTAG | -0.267
GGCCCCGA | 0.23
AACACCGT | 0.472
GAGGCCGC | 0.322
CGGGACTA | 0.451
ATAAGGCG | -0.00531
AATATTAA | 0.0579
CGAGGTGC | -0.146
CGGGATTC | 0.219
CTCCGCCC | 0.397
AAACTCTA | -0.134
CGGTAATA | 0.457
ATGCCGTG | 0.144
ACCGTCTC | 0.0885
CCCGATGA | 0.226
ACGACCCA | -0.191

Sequence | PBM E-score
CGGATATA | 0.443
AAGCCGTC | 0.243
GCGGTGTA | 0.421
CATCGACG | 0.0157
AGGCCCTA | -0.0592
CGGTGGCA | 0.299
ACTAGCCC | 0.15
AAGTCCTA | 0.0926
ACGCCGTC | 0.405
GAGCAATA | -0.118
TAGCGGCA | 0.372
CTCCGACA | 0.366
AGAGCGGA | 0.312
CCCGGTGA | 0.261
AAGGAGGT | -0.0343
AAGCGCCA | -0.0397
ACGCCTCT | -0.306
ATCGGGGG | 0.289
GGGGCCGA | 0.158
ATTGCCGA | 0.318
CACTGCTC | -0.117
CCCCGGGG | 0.393
CAAGCGGA | 0.223
CATACCGA | 0.279
AAGTAGCG | 0.0894

Sequence | PBM E-score
CTGACCAA | -0.176
ATTCAAAG | -0.12
AGACTTGG | -0.17
AGTCCGCA | 0.323
CATTGAGC | -0.032
AACACCAG | 0.011
CTAATGCC | 0.285
ACCCATCG | 0.1
CGCTAAGC | 0.0898
CCGCTCCC | 0.247
AAAGACCG | 0.448
GGCCGCCC | 0.253
ACTGCGCG | 0.122
TGTCTTAA | 0.00631
AGCGGTAA | 0.34
AGGAGCAT | -0.255
CTCATGCC | -0.103
AAGGTGCT | -0.0966
TGTAGCAA | -0.0607
AGGAGTCA | -0.194
CAAACACG | -0.114
CGGTGGTA | 0.441
CGGTAACA | 0.36
ACAAGTGT | -0.136
CGGAGTGA | 0.391

Sequence | PBM E-score
AACTTCTT | -0.0358
CGACCCGC | 0.198
CTCAATCA | -0.00421
CCAGCGCG | -0.0713
CTCTATGA | -0.245
ATGTGGGC | 0.089
CGGCAGGA | 0.134
CACCGACG | 0.453
CTAAGAAC | 0.00444
AGCGGGAT | 0.25
GGGACCCA | -0.0663
ATACCGCA | 0.325
AAACCCGT | 0.318
ATGCCGTC | 0.352
ACGGGCCA | 0.169
CATCGGGG | 0.313
AGCCGGCA | 0.256
CTGGACTA | -0.143
AGCCCCGC | 0.421
AGTCCACC | 0.0594
CGCAGTTA | 0.359
GGAACTAA | 0.373
CACGCCTG | -0.158
ACTGAAGC | -0.111
GTCCTCTA | -0.159

Sequence | PBM E-score
ATGTGGTC | -0.168
AGGCGCGA | -0.00867
GATAACGA | -0.102
ATCTCCAG | 0.0194
AAGACCTC | -0.0749
CAACCCCC | 0.14
GTCGGTGA | 0.374
CGCACTTA | 0.368
ATAACGCC | 0.359
TCCCCGAA | 0.266
CCCGTGAC | 0.155
TAACAGTA | -0.227
AGTGCCAG | -0.0267
AAACCTCT | 0.015
GGCCGCTA | 0.299
ACGCGCCT | 0.013
ACAGCACC | 0.202
ACGGTGTA | 0.348
AGCACCTA | -0.104
CGGGGTGA | 0.432
ACTTAAAC | -0.0316
GCGCCTCC | -0.0611
GGGTAATA | 0.143
CGGAGCTA | 0.446
